# Data from ChEMBL document CHEMBL4808148, “HDAC6 screening dataset using tau-based substrate in an enzymatic assay yields selective inhibitors and activators” (2021).
# Hit rate of the full screen: of about 5,600 compounds, about 390 (7%) showed an effect of 50% or more. This is one part of a sample in which strong results are shown more often than they occur. Non-standard residues stand in square brackets, D forms with d. Residues, ends and D or L forms follow the SMILES beside them. *: point of attachment. dPhe(4-NHCONH2) = NC(=O)Nc1ccc(C[C@@H](N)C(=O)O)cc1; Dihydroorotyl(S) = O=C1C[C@@H](C(=O)*)NC(=O)N1; dPhe(4-Cl) = N[C@H](Cc1ccc(Cl)cc1)C(=O)O; Phe(4-NH2) = Nc1ccc(C[C@H](N)C(=O)O)cc1; d2Nal = N[C@H](Cc1ccc2ccccc2c1)C(=O)O; Lys(iPr) = CC(C)NCCCC[C@H](N)C(=O)O; d3Pal = N[C@H](Cc1cccnc1)C(=O)O
# Target: T1, Protein deacetylase HDAC6 (Homo sapiens) (UniProt Q9UBN7)
# T1 sequence (whole entry): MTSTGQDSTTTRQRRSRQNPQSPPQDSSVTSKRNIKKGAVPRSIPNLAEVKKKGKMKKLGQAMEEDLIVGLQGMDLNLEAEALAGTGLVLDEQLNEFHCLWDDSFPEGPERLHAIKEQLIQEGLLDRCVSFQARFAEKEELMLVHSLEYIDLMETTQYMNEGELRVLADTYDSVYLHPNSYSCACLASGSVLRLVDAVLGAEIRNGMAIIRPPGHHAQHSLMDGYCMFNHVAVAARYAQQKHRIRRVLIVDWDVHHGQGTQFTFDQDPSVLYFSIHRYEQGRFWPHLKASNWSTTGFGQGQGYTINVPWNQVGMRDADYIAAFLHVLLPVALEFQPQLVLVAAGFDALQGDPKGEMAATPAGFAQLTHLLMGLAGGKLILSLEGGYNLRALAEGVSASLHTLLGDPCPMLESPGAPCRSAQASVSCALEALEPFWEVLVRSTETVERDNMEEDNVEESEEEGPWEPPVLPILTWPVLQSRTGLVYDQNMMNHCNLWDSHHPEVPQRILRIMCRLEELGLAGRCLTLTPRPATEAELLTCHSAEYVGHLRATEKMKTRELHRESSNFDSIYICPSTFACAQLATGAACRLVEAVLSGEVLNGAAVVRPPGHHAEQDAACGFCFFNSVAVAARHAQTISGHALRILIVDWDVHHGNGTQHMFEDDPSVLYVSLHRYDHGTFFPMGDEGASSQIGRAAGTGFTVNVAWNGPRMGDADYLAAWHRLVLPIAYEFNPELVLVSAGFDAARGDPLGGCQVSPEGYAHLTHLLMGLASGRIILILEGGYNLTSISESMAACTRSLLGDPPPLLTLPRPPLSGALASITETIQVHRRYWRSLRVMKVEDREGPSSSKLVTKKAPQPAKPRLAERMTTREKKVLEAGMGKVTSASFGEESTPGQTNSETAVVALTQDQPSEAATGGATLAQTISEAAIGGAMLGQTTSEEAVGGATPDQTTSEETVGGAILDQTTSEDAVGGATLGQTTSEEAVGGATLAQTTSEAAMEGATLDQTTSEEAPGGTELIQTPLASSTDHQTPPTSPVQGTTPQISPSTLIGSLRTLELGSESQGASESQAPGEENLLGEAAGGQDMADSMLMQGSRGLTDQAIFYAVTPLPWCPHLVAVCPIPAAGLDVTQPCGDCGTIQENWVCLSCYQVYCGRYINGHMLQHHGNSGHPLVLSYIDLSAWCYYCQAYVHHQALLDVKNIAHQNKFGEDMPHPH
# Conditions: at 10 µM
row,Structure (SMILES),inhibition [%]
1,CC(=O)N[C@H](Cc1ccc2ccccc2c1)C(=O)N[C@H](Cc1ccc(Cl)cc1)C(=O)N[C@H](Cc1cccnc1)C(=O)N[C@@H](CO)C(=O)N[C@@H](Cc1ccc(NC(=O)[C@@H]2CC(=O)NC(=O)N2)cc1)C(=O)N[C@H](Cc1ccc(NC(N)=O)cc1)C(=O)N[C@@H](CC(C)C)C(=O)N[C@@H](CCCCNC(C)C)C(=O)N1CCC[C@H]1C(=O)N[C@H](C)C(N)=O (Ac-[d2Nal][dPhe(4-Cl)][d3Pal]S[Phe(4-NH2)](Dihydroorotyl(S))[dPhe(4-NHCONH2)]L[Lys(iPr)]P[dA]-NH2),33.2
2,Cc1cnc(-c2cnc(NCCNc3ccc(C#N)cn3)nc2-c2ccc(Cl)cc2Cl)[nH]1,3.11
3,CC(=O)O[C@H]1CC[C@@]2(C)C(=CC[C@@H]3[C@@H]2CC[C@]2(C)C(c4cccnc4)=CC[C@@H]32)C1,15.8
4,CCN(CC)C(=O)Nc1ccc(OCC(O)CNC(C)(C)C)c(C(C)=O)c1 (stereo unspecified),103
5,Cc1sc2c(c1C)C(c1ccc(Cl)cc1)=N[C@@H](CC(=O)Nc1ccc(OCCOCCOCCOCCNc3cccc4c3C(=O)N(C3CCC(=O)NC3=O)C4=O)cc1)c1nnc(C)n1-2 (stereo partly specified),9.19
6,C[C@@H]([C@@H](O)c1ccc(O)cc1)N1CCC(O)(c2ccccc2)CC1,14.2
7,O=C(CN1CCN(C(=O)c2ccco2)CC1)Nc1cc(C(F)(F)F)ccc1Cl,18.3
8,O=C1C(Cl)=C(N2CCOCC2)C(=O)N1c1ccc(Cl)c(Cl)c1,86
9,NC(CC(F)C(=O)O)C(=O)O (racemic),38.9
10,Fc1ccc(-c2nc3n(c2-c2ccncc2)CCS3)cc1,-4.98
11,COc1ccc(-c2sc(NC(=O)C(C)(C)C)nc2C)cc1S(=O)(=O)Nc1ccc(O)cc1,-1.39
12,c1cc(-c2sc(-c3ccncc3)c(-c3ccncc3)c2-c2ccncc2)ccn1,17
13,CN(C(=O)C(Cl)Cl)c1ccc(OC(=O)c2ccco2)cc1,5.17
14,O=c1c(-c2ccc(O)cc2)coc2cc(O)cc(O)c12,112
15,CN1CCN(CCCCN2C(=O)CN(/N=C/c3ccc(-c4ccc(Cl)cc4)o3)C2=O)CC1,-7.57
16,C=Cc1cc(O)cc2nc(-c3ccc(O)c(F)c3)oc12,-4.14
17,Cn1nnc(-c2ccc(-c3ccc(N4C[C@H](CO)OC4=O)cc3F)cn2)n1,67.9
18,O=c1cc(-c2cccc3c2Sc2ccccc2S3)oc(N2CCOCC2)c1,82.8
19,Cc1cc(C)c2c(c1)[C@@H](N(Cc1cc(C(F)(F)F)cc(C(F)(F)F)c1)c1nnn(C)n1)CCCN2C[C@H]1CC[C@H](C(=O)O)CC1,4.11
20,Nc1ncnc2c1ncn2[C@@H]1O[C@H](CO)C[C@H]1O,-9.63
21,CCOC(=O)[C@H](CCc1ccccc1)N[C@@H](C)C(=O)N1[C@H](C(=O)O)C[C@H]2CCCC[C@@H]21,3.93
22,O=C(O)Cc1cccc2c(=O)cc(-c3ccccc3)oc12,23.3
23,N=C(N)NCCC[C@H](NC(=O)c1sccc1NS(=O)(=O)c1cccc2nsnc12)C(=O)O,-2.5
24,c1ccc(Cn2c(-c3ccc(OC[C@H](C4CCNCC4)n4c(-c5ccccc5)nc5ccccc54)cc3)nc3ccccc32)cc1,5.68
25,O=C(Oc1ccccc1C(=O)O)c1ccccc1O,43.2
26,CN1CCCN=C1/C=C/c1cccs1,82.3
